In PubChem BioAssay AID1851 (National Center for Advancing Translational Sciences (NCATS), 2009):
About 4,000 (25%) of roughly 16,000 compounds were called active. About 26% were inconclusive and are not listed. Calls follow the shape of the dose curve; as a rule, active = well fitted curve in the direction sought with a large enough effect; inconclusive = small, poorly fitted or top-dose-only effect, or effect the other way; inactive = no such curve, though single readings can be large or run the other way. The list is a sample of the results.

molecular target: Cytochrome P450 2C9 (Homo sapiens) (UniProt P11712); assay: Cytochrome panel assay with activity outcomes; conditions: recombinant CYP, pro-luciferin dealkylation, luminescence, p450-cyp2c9; series mostly up to 57.1 µM; activity, negative = inhibition: at the top concentration
Sequence (P11712 whole entry, looked up): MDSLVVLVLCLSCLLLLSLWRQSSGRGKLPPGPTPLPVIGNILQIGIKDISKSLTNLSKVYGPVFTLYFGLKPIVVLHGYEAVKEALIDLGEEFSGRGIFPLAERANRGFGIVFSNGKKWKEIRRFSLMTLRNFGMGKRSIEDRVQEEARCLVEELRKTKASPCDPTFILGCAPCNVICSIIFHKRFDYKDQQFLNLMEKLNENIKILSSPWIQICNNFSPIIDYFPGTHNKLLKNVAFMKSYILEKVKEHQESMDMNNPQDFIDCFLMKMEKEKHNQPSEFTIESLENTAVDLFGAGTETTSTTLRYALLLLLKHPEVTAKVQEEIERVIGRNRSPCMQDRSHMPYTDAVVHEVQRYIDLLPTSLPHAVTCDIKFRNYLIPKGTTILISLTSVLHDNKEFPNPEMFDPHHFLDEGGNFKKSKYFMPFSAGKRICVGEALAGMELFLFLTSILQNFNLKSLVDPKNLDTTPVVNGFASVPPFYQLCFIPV
% is scaled to controls: 0 for no effect and ±100 for the full control effect.

SMILES	AC50	activity, negative = inhibition
CC(=O)N1CCC2(CC1)CN(C(c1ccccc1)c1ccccc1)C2	–	3.24% (inactive)
Cc1c(S(=O)(=O)O)ccc(N=Nc2c(O)c(C(=O)O)cc3ccccc23)c1Cl	–	-11.1% [at 11.4 µM] (inactive)
CCOCc1cnc(C)nc1NCC(=O)c1c(C)[nH]c2ccccc12	–	2.81% (inactive)
Fc1cc2nc(-c3ccncc3)[nH]c2cc1F	7.94 µM (active)	–
O=C(O)CSc1nc2ccccc2[nH]1	–	-8.67% [at 11.4 µM] (inactive)
Cc1ccc2nc(SCc3nc4c(cnn4-c4ccccc4)c(=O)[nH]3)[nH]c2c1	4.47 µM (active)	–
O=C(c1cc(C(F)(F)F)cc(C(F)(F)F)c1)N1CCC2(CCCN(c3ncccn3)C2)CC1	–	-8.06% (inactive)
COc1cc(/C=C(\C#N)C(N)=O)cc(CSc2nc3ccccc3s2)c1O	inactive	–
CCCCC#Cc1nc(NC)c2ncn([C@@H]3O[C@@H](CO)[C@H](O)[C@H]3O)c2n1	0.631 µM (active)	–
COC(=O)N1CCC2(CCCN(C(=O)Nc3cccc(F)c3)C2)CC1	–	19.8% (inactive)
Cc1noc(C)c1C(=O)N1CCC2(CC1)CCN(C(c1ccccc1)c1ccccc1)CC2	–	-8.71% (inactive)
COc1ccc(-c2ccc(=O)n(CC(=O)Nc3nnc(C(C)C)s3)n2)cc1OC	14.1 µM (active)	–
COC(=O)[C@@]1(Cc2ccccc2)[C@@H]2C(=CC(=O)[C@H]2CC(=O)C(=O)N(C)C)CN1C(=O)c1ccccc1	–	-29% (inactive)
O=C(O)Cc1c(O)ccc2ccccc12	–	-24.2% [at 11.4 µM] (inactive)
O=C(NCCN1CCN(C(=O)c2cc3ccccc3oc2=O)CC1)c1cc2ccccc2oc1=O	–	-15.3% (inactive)
O=C1COC(c2ccccc2O)=NN1CCCN1CCCC1	–	2.77% [at 11.4 µM] (inactive)
CCOC(=O)C1CCCN(c2ncnc3c2cnn3-c2ccc(Cl)cc2)C1 (configuration not stated)	7.08 µM (active)	–
Cc1ccccc1/C=C1\OC(=O)c2ccccc21	–	33.4% (inactive)
CCc1cc2c(=O)c(-c3nc4ccccc4n3C)c(C)oc2c(CN(CC)CC)c1O	14.1 µM (active)	–
Cc1ccc(C)c(N2CCN(C(=O)c3ccc4nc(-c5ccco5)c(-c5ccco5)nc4c3)CC2)c1	7.08 µM (active)	–
Cc1cc(F)ccc1S(=O)(=O)Nc1ccccc1C(=O)Nc1ccccc1N1CCOCC1	0.447 µM (active)	–
O=C1c2ccccc2C(=O)N1CC1c2ccccc2CCN1S(=O)(=O)c1ccccc1 (configuration not stated)	3.16 µM (active)	–
CCCCSc1nnc(-c2ccc(C)cc2)n1C	–	14.8% (inactive)
COc1ccc(/C(C)=N/NC(=O)c2ccc(N(C)C)cc2)cc1	–	-59.1% (inactive)
COc1ccc(N(C(=O)COc2ccccc2OC)S(=O)(=O)c2ccc(C)cc2)cc1	1 µM (active)	–

SMILES	AC50	activity, negative = inhibition
O=C(Cc1ccc(-n2c(=O)[nH]c3ccccc3c2=O)cc1)N1CCN(c2cccc(Cl)c2)CC1	3.55 µM (active)	–
Cc1cc(C)nc(NN2C(=O)/C(=C/c3ccccc3)SC2=S)n1	–	-17% (inactive)
COc1ccc(-c2n[nH]c(C)c2-c2ccc(Cl)cc2)c(O)c1	10 µM (active)	–
CN1CCC(=C2c3ccccc3Sc3ccccc32)CC1	–	-1.54% [at 25.6 µM] (inactive)
COc1cccc(Cn2c(=O)cnc3cnc(N(C)C)nc32)c1	12.6 µM (active)	–
CS(=O)(=O)N1CCC[C@@]2(CCN(C(=O)Nc3cccc(F)c3)C2)C1	–	3.71% (inactive)
CCN(CC)S(=O)(=O)c1ccc(NC(=O)COC(=O)c2ccc(Br)o2)cc1	8.91 µM (active)	–
O=C(O)[C@@H]1[C@@H](C(=O)NCc2cccnc2)[C@@H]2C=C[C@@H]1O2	–	0.756% [at 11.4 µM] (inactive)
O=C(c1cccc(F)c1)N1CCC2(CCCN(c3cccc(-c4ccccc4)c3)C2)CC1	12.6 µM (active)	–
CCNC(=S)NNC(=O)c1cc(C2CC2)nc2ccccc12	2 µM (active)	–
COc1ccc(CCNC(=O)COc2ccc(S(=O)(=O)NC3CCCCC3)cc2Cl)cc1	2.51 µM (active)	–
COc1cc2c(cc1OC)-c1cc(=Nc3c(C)cc(C)cc3C)n(C)c(=O)n1CC2	1.26 µM (active)	–
Cc1ccc(SCCNC(=S)Nc2ccc(C)c(C)c2)cc1	12.6 µM (active)	–
CN1CCCC[C@@H]1CCN1CCCCC1	–	-2.28% [at 11.4 µM] (inactive)
COc1cc(/C=C/C(=O)Nc2ccccc2C(F)(F)F)cc(OC)c1OC	–	-26.9% (inactive)
COc1ccccc1CNc1cc(-c2c(C)noc2C)ncn1	–	-2.44% [at 2.29 µM] (inactive)
O=C(c1csnn1)N1CCC2(CC1)CN(c1ccccc1)C2	–	-11.7% (inactive)
CCOc1cc2[nH]c(=O)n(CCCC(=O)NCc3ccc(OC)cc3)c(=O)c2cc1OCC	4.47 µM (active)	–
O=S(=O)(O)c1ccc(N=Nc2ccccc2)cc1	–	-1.61% [at 11.4 µM] (inactive)
CCNC(=O)C/C(C)=N/NC(=O)C12CC3CC(CC(C3)C1)C2	–	0.134% (inactive)
Nc1[nH]nc2nc3ccccc3nc12	2 µM (active)	–
O=c1c(-c2ccc(F)c(F)c2)nc2cncnc2n1C1CC1	–	12.8% (inactive)
CC(C)CN1CCCC2(CCN(C(=O)c3cnccn3)CC2)C1	–	4.58% (inactive)
Cc1ccc(Nc2c([N+](=O)[O-])ccc3c2=NC2(CCCCC2)N=3)cc1	5.01 µM (active)	–
CO[C@H]1COC(=O)CCC[C@H](C)[C@@H](OC)COC(=O)C/C=C\[C@@H]1C	–	14.4% [at 11.4 µM] (inactive)

SMILES	AC50	activity, negative = inhibition
COc1ncc2nc(-c3cccc(C#N)c3)c(=O)n(CCC#N)c2n1	–	-2.35% (inactive)
CC1CCCCN1c1nc(-c2ccncc2)nc2ccccc12 (configuration not stated)	0.398 µM (active)	–
O=C(c1cccc(F)c1)N1CCC2(CCCN(c3ncccn3)C2)CC1	15.8 µM (active)	–
C=C(CC1([C@@H](NP(=O)(c2ccccc2)c2ccccc2)[C@H]2C[C@@H]2CCCC)CC1)c1ccccc1	10 µM (active)	–
N[C@@](CC(=O)O)(Cc1ccccc1)C(=O)O	–	-1.82% [at 11.4 µM] (inactive)
O=C1CC[C@](CCc2nc3ccccc3[nH]2)(c2ccccc2)C(=O)N1	–	-12.8% [at 11.4 µM] (inactive)
O=C(NC(Cc1ccccc1)C(=O)O)/C(=C\c1ccco1)NC(=O)c1ccc(Br)cc1 (configuration not stated)	15.8 µM (active)	–
Cc1cc(Cl)nc(NC(=O)CSc2ccc(Cl)cc2)n1	–	-1.09% [at 11.4 µM] (inactive)
O=C(O)CC/C=C\C[C@@H]1CO[C@H](c2ccccc2Cl)O[C@@H]1c1ccccc1O	–	-16.7% (inactive)
CCOC(=O)C1CCCN(S(=O)(=O)c2ccccc2)C1 (configuration not stated)	–	29.1% (inactive)
CCOc1c2ccc(C(=O)NCc3ccc(OC(F)(F)F)cc3)cc2nn1C	15.8 µM (active)	–
COCCn1c(=O)c(-c2ccc(Cl)cc2)nc2cnc(Nc3ccccc3)nc21	–	6.62% (inactive)
CC(C)Cn1cnc2c(Sc3c([N+](=O)[O-])ncn3C)nc(N)nc21	–	29.4% [at 11.4 µM] (inactive)
Cc1[nH]n(C(C)(C)C)c(=O)c1Sc1ccccc1	7.08 µM (active)	–
Cc1ccccc1-c1cc(NCc2ccccc2)ncn1	–	-15.2% [at 2.29 µM] (inactive)
NC(=O)C1CCN(C(=O)OCc2ccccc2)CC1	–	-21.8% (inactive)
CCOc1ccc(Cc2nccc3cc(OCC)c(OCC)cc23)cc1OCC	3.98 µM (active)	–
COC(=O)c1[nH]c2ccc(Br)cc2c1NC(=O)CN1CCN(C2CCCCC2)CC1	–	-5.13% (inactive)
COc1ccc(CO/N=C/c2c(C)[nH]c(=O)[nH]c2=O)cc1	–	-23.5% (inactive)
CCCC(=O)n1nc(-c2cccnc2)nc1N	–	-36.4% (inactive)
COc1cc(C(=O)OC(C)C(=O)Nc2ccc3c(c2)OCO3)ccc1OCc1c(C)noc1C (configuration not stated)	11.2 µM (active)	–
O=C(O)c1ccc2c(c1)C(=O)N(C(Cc1ccc(O)cc1)C(=O)O)C2=O (configuration not stated)	–	-5.05% (inactive)
CC(=O)c1cccc(NC(=O)Oc2ccccc2)c1	inactive	–
CC1(CC(=O)O)O[C@H]2CCCCC[C@H]2O1 (stereo partly drawn) (tested in a mixture with another compound)	–	1.04% [at 11.4 µM] (inactive)
COc1ccc2c(c1)CCc1sc(NC(=O)c3ccc(C)cc3)nc1-2	5.01 µM (active)	–

SMILES	AC50	activity, negative = inhibition
O=C(Cn1ccc([N+](=O)[O-])n1)NCc1cccs1	–	-58.8% (inactive)
C=CCNC(=O)c1ccc2nc(-c3ccccc3)c(-c3ccccc3)nc2c1	14.1 µM (active)	–
O=C(O)CSc1ncnc2sc3c(c12)CCC3	–	-25.3% (inactive)
O=C(Nc1ccc2nc(SCc3ccc(Cl)cc3)sc2c1)c1ccccc1C(=O)N1CCOCC1	–	-9.43% (inactive)
COc1ccc(C(=O)N2CCC3(CCN(C)CC3)CC2)cc1	–	-6.61% (inactive)
CCCCOC(=S)NC(=O)c1sc2ccccc2c1Cl	0.282 µM (active)	–
COc1cccc(NC(=S)N(CCc2nc3cc(C)c(C)cc3[nH]2)Cc2cccnc2)c1	5.01 µM (active)	–
COC(=O)c1[nH]c2cc(OC)ccc2c1NC(=O)c1ccc2c(c1)OCO2	3.55 µM (active)	–
CS(=O)(=O)N1CCC[C@@]2(CCN(Cc3nccs3)C2)C1	inactive	–
CS(=O)(=O)N1CCC[C@@]2(CCN(c3ccccn3)C2)C1	–	-12.6% (inactive)
Cc1ccc(-c2c(C)sc(NC(=O)C3C4CCC(O4)C3C(=O)O)c2C(=O)OC(C)C)cc1 (configuration not stated)	–	-14.7% (inactive)
O=C(CN(Cc1ccccc1)S(=O)(=O)c1ccc2c(c1)OCCO2)N/N=C/c1ccc(F)cc1	14.1 µM (active)	–
Cc1cccc(CSCCNC(=O)c2ccc(N(C)S(=O)(=O)c3ccccc3)cc2)c1	0.562 µM (active)	–
c1ccc(-n2ncc3c2ncn2cnnc32)cc1	–	-3.21% (inactive)
CCc1ccc(C(CC(=O)c2ccc(Cl)cc2)C(=O)O)cc1 (configuration not stated)	10 µM (active)	–
CC(=O)OC[C@@H]1O[C@H](C/C=N\OCC[C@H]2C=C[C@H](OC(C)=O)[C@@H](COC(C)=O)O2)C=C[C@@H]1OC(C)=O	–	19.9% [at 11.4 µM] (inactive)
CC1=NOC(=O)/C1=C\c1ccc(-c2ccc(Cl)cc2Cl)o1	10 µM (active)	–
O=S(=O)(O)c1ccc2c(N=Nc3cccc4ccccc34)c(O)c(S(=O)(=O)O)cc2c1	–	-3.82% [at 11.4 µM] (inactive)
COc1ccc(COC(=O)N/N=C(\C)CC(=O)Nc2c(C)cc(C)cc2C)cc1	14.1 µM (active)	–
C[C@@H](CC(=O)O)[C@@H](N)C(=O)O	–	-21.2% (inactive)
CCN1C(=O)[C@H]2[C@H]3[C@H](O)[C@H](O)C/C(=N/OC[C@@H](O)[C@H]4O[C@H]5OC(C)(C)O[C@H]5[C@@H]4O)[C@@H]3CC[C@@H]2C1=O	–	11.9% [at 11.4 µM] (inactive)
O=C(O)c1cc(C(=O)O)nc(C(=O)O)c1	–	13.5% [at 11.4 µM] (inactive)
